In the library only some 3.6% were active in any assay of this set; here they are far more common.
Rango-impB inh – Rango-importin beta binding inhibition. 0.031% of 340,000 active. Potency, µM (doses to about 92.2 µM). Rango CFP/YFP FRET sensor + importin beta, 45 min. AID 540263; calls by dose curve; also: nearly all actives have a fitted effect of over 15% in size
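FRET biosensor (snurportin 1 IBB flanked by EYFP and cerulean), 50 nM, with compound 5 min, then 0.125 microM importin beta in PBS, 1 mM DTT, 0.02% Tween-20, 0.1% BSA. CFP/YFP ratio read after 45 min at room temperature; pre-read flags interference.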
PI5P4K alpha inh – PI5P4K alpha (human) kinase inhibition. max response, %. PI5P4Kalpha enzyme, ADP-Glo luminescence, 60 min; hits give low values. 1.2% of 330,000 active. P48426. AID 652105; active = max response of -50% or lower; inconclusive = between -30% and -50%; inactive = -30% or higher; also: value at the top dose of about 77 µM
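Controls without substrate or without enzyme flank wells where PI5P4Kalpha converts substrate using 5 microM ATP (final). Incubation lasts 60 minutes at room temperature; ADP formed is read by ADP-Glo luminescence.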
GCN5L2 inh – inhibitors of human GCN5L2 histone acetyltransferase | Q92830 | GCN5L2 HAT assay, ThioGlo1 CoA-SH fluorescence | Potency, µM (titrated, usually from 58.9 µM), actives largely listed as inhibitors | 0.21% of 390,000 active | AID 504327
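qHTS, 1536-well. 20nM enzyme, pH 7.5 HEPES/EDTA/Tween-20 buffer; 15 min compound preinc., RT. Start: 75uM H3(1-25), 70uM AcCoA, 50uM ThioGlo1. Read Ex340/Em540 at t=0 (autofluorescence flag) and t=20 min.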
PLK1 PBD block – PLK1 (human) polo-box domain binding inhibition | P53350 | Potency, µM, usual class: inhibitors | 2.8% of 360,000 active | AID 720504 | Plk1 PBD binding of FITC phosphopeptide, fluorescence polarization; also: series mostly up to about 57 µM; nearly all actives have a fitted effect of over 65% in size
Target sequence (P53350 whole entry, looked up, the tested form may be a part): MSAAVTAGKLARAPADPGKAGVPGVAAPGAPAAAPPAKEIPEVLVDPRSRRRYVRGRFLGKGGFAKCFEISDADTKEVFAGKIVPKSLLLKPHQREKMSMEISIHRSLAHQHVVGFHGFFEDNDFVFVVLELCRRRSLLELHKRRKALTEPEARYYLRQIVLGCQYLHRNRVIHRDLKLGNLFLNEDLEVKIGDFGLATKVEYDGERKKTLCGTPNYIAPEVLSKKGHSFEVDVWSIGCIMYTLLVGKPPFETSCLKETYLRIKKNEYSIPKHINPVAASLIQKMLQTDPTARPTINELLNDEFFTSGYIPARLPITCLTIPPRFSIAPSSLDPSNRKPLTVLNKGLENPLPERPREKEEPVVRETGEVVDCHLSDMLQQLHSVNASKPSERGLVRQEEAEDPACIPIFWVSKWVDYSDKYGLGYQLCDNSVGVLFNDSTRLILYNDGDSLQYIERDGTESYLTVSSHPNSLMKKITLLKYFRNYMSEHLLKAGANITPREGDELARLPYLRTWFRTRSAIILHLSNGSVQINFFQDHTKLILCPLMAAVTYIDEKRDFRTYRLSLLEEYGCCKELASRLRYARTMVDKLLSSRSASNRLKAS
VDR inhibitor – blocks the human vitamin D receptor; Potency, µM, hits mostly inhibitors; 0.93% of 400,000 active; P11473; VDR-SRC2-3 peptide fluorescence polarization, 2 h
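VDR–SRC2-3 interaction, FP format. Cmpds 23 nl via pintool, brief spin, 2 h ambient incubation.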
Rango release inh – prevents RanGTP from dissociating the Rango-importin beta complex; Biochemical FRET Rango-importin beta, RanGTP-induced dissociation; O95149+P62826; 0.071% of 340,000 active; Potency, µM (highest dose often 46.1 µM); calls by dose curve; also: nearly all actives have a fitted effect of over 45% in size
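Rango FRET biosensor (snurportin-1 IBB flanked by N-terminal EYFP and C-terminal CFP10) at 0.1 uM, with 0.25 uM importin beta in PBS, 1mM DTT, 0.02% Tween-20, 0.1% BSA. 0.6 uM Ran, 2mM GTP and 0.2 uM RCC1 were then added for 45 min at room temperature. Inhibition read as loss of FRET rise.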
Hits are given with their value. Unless noted, calls follow the shape of the dose curve; as a rule, active = well fitted curve in the direction sought with a large enough effect; inconclusive = small, poorly fitted or top-dose-only effect, or another doubt; inactive = no such curve, though single readings can be large; an effect the other way counts as inactive or inconclusive.

COc1ccc(CCNC(=O)C(C)n2nc(C)c3sc4ccccc4c3c2=O)cc1OC (stereo not drawn) was read as GCN5L2 inh inactive and VDR inhibitor inactive.
CNc1sc(C(=O)c2cccs2)c(N)c1-c1nc2ccccc2s1 was read as Rango-impB inh inconclusive, PI5P4K alpha inh inactive, GCN5L2 inh inactive, PLK1 PBD block inactive, VDR inhibitor inactive and Rango release inh 10µM.
For COc1ccc(NC(=O)CCN2C(=O)[C@@H]3[C@H](C2=O)[C@H]2C=C[C@@H]3C2)cc1 the results were Rango-impB inh inactive, PI5P4K alpha inh inactive, GCN5L2 inh inactive, PLK1 PBD block 26.7µM, VDR inhibitor inactive and Rango release inh inactive.
Screening CC1=C(C)CC(C(=O)Nc2ccc(C(=O)N3CCOCC3)cc2)C(C(=O)O)C1 (stereo not drawn) returned Rango-impB inh inactive, PI5P4K alpha inh inactive, GCN5L2 inh inactive, PLK1 PBD block 21µM, VDR inhibitor inactive and Rango release inh inactive.
Cc1nn(-c2ccccc2)c(Cl)c1/C=N/Nc1ccc(S(=O)(=O)Nc2ccccc2C(=O)O)cc1[N+](=O)[O-] was read as Rango-impB inh inconclusive, GCN5L2 inh inconclusive, PLK1 PBD block 26.7µM, VDR inhibitor 79.4µM and Rango release inh inactive.
For CC1=NN(c2ccccc2)C(=O)/C1=C\c1ccc(Oc2ccc([N+](=O)[O-])cc2[N+](=O)[O-])cc1 the results were Rango-impB inh inactive, PI5P4K alpha inh inactive, GCN5L2 inh inactive, PLK1 PBD block 1.89µM, VDR inhibitor inconclusive and Rango release inh inactive.
O=C(NCCc1ccc(Cl)cc1)c1c2c(nc3ccccc13)C(=O)N(C1CCCCC1)C2 was read as GCN5L2 inh inactive and VDR inhibitor inactive.
`Cc1cc(N2C(=O)C(O)=C(C(=O)c3cc4ccccc4o3)C2c2ccc([N+](=O)[O-])cc2)no1` (stereo not drawn) gave Rango-impB inh inactive, PI5P4K alpha inh inconclusive, GCN5L2 inh inconclusive, PLK1 PBD block 37.7µM, VDR inhibitor inactive and Rango release inh inactive.
Screening COc1ccc(NC(=S)NNc2ccc(S(=O)(=O)Nc3ccccc3C(=O)O)cc2[N+](=O)[O-])cc1 returned Rango-impB inh inactive, PI5P4K alpha inh -71.3, GCN5L2 inh inconclusive, PLK1 PBD block 8.44µM, VDR inhibitor inactive and Rango release inh inactive.
For CSc1ccc(CCNC(=O)C(C)n2nc(C)c3sc4ccccc4c3c2=O)cc1 (stereo not drawn) the results were GCN5L2 inh inactive and VDR inhibitor inactive.
Screening Nc1ccc2nc(-c3ccc(N)c(Cl)c3)[nH]c2c1 returned Rango-impB inh inconclusive, PI5P4K alpha inh -63, GCN5L2 inh inconclusive, PLK1 PBD block inactive, VDR inhibitor inactive and Rango release inh inactive.
For CN(C)c1nc(NC2CCC(NC(=O)c3ccc(F)c(F)c3)CC2)nc2ccccc12 (stereo not drawn) the results were GCN5L2 inh inactive and VDR inhibitor inactive.
`Nc1nc(-c2ccccc2)cn1N` gave Rango-impB inh inconclusive, PI5P4K alpha inh inactive, GCN5L2 inh inactive, PLK1 PBD block inactive, VDR inhibitor inactive and Rango release inh 20.6µM.
For COc1ccc(N2CCN(C(c3ccc(C)cc3)c3nnnn3C(C)(C)C)CC2)cc1 (stereo not drawn) the results were VDR inhibitor inactive.
CCOC(=O)c1cc2c(=O)n3ccccc3nc2n(Cc2ccco2)c1=NC(=O)c1cccc(F)c1 was read as GCN5L2 inh inactive and VDR inhibitor inactive.
For COc1ccccc1CCNC(=O)Cn1ccc2cc(S(=O)(=O)N3CCCC3)ccc21 the results were Rango-impB inh inactive, PI5P4K alpha inh inactive, GCN5L2 inh inactive, PLK1 PBD block inconclusive, VDR inhibitor inactive and Rango release inh inactive.
`CCOc1ccc(C(C)=O)cc1N1C(=O)C2C3C=CC(O3)C2C1=O` (stereo not drawn) gave Rango-impB inh inactive, GCN5L2 inh inactive, PLK1 PBD block 27µM, VDR inhibitor 22µM and Rango release inh inactive.
`Cc1ccccc1C(=O)Nc1sc(C)c(C)c1C(=O)c1ccccc1` gave Rango-impB inh inactive, PI5P4K alpha inh inactive, GCN5L2 inh inactive, PLK1 PBD block 21.2µM, VDR inhibitor inconclusive and Rango release inh inactive.
C[C@H]1[C@H](C)CC[C@]2(C=O)CC[C@]3(C)C(=CC[C@@H]4[C@@]5(C)C[C@@H](O)[C@H](O)[C@@](C)(CO)[C@@H]5CC[C@]43C)[C@H]12 was read as GCN5L2 inh inactive and VDR inhibitor inactive.
`COc1ccc(S(=O)(=O)N2CCC(C(=O)NCC(c3cccs3)N(C)C)CC2)cc1` (stereo not drawn) gave Rango-impB inh inactive, PI5P4K alpha inh inactive, GCN5L2 inh inactive, PLK1 PBD block inactive, VDR inhibitor inactive and Rango release inh inactive.
For COc1ccc(NC(=O)C2CCCN2C(=O)NCc2ccccc2)cc1 (stereo not drawn) the results were Rango-impB inh inactive, PI5P4K alpha inh inconclusive, GCN5L2 inh inactive, PLK1 PBD block 15µM, VDR inhibitor 70.8µM and Rango release inh inactive.
Screening NCCCC[C@H](NC(=O)[C@H](Cc1c[nH]c2ccccc12)NC(=O)[C@H](CC(=O)O)NC(=O)[C@H](Cc1cnc[nH]1)NC(=O)[C@H](CO)NC(=O)[C@H](Cc1c[nH]c2ccccc12)NC(=O)[C@H](Cc1cnc[nH]1)NC(=O)[C@@H]1CCC(=O)N1)C(=O)N1CCC[C@H]1C(=O)NCC(N)=O returned GCN5L2 inh inactive and VDR inhibitor inactive.
O=S(=O)(NCCO)c1ccc2c(c1)Cc1cc(S(=O)(=O)NCCO)ccc1-2 was read as Rango-impB inh inactive, PI5P4K alpha inh inactive, GCN5L2 inh inactive, PLK1 PBD block inactive, VDR inhibitor inactive and Rango release inh inactive.
`CCc1nc(C)cn1S(=O)(=O)c1ccc(Cl)c(Cl)c1OC` gave GCN5L2 inh inactive and VDR inhibitor inactive.
`Cn1nc(C(=O)N2CCN(c3ccc(Cl)cc3)CC2)c2c1-c1ccccc1S(=O)(=O)C2` gave Rango-impB inh inactive, PI5P4K alpha inh inactive, GCN5L2 inh inactive, PLK1 PBD block inactive, VDR inhibitor inactive and Rango release inh inactive.
O=S(c1ccccc1O)S(=O)c1ccccc1O (stereo not drawn) was read as Rango-impB inh inactive, PI5P4K alpha inh -83, PLK1 PBD block 0.6µM, VDR inhibitor 35µM and Rango release inh inactive.
For CCC(C)NC(=O)C1c2ccccc2C(=O)N(c2ccc(OC)cc2)C1c1ccc(OC)cc1 (stereo not drawn) the results were Rango-impB inh inactive, PI5P4K alpha inh inactive, GCN5L2 inh inactive, PLK1 PBD block 23.8µM, VDR inhibitor inconclusive and Rango release inh inactive.
`Cc1sc(NC(=O)CCl)c(C(=O)c2ccccc2)c1C` gave Rango-impB inh inconclusive, GCN5L2 inh inactive, PLK1 PBD block 26.7µM, VDR inhibitor inconclusive and Rango release inh inactive.
Screening CCCCN(CC)CCNC(=O)c1c(C)oc2ncnc(N3CCOCC3)c12 returned GCN5L2 inh inactive and VDR inhibitor inactive.
